Screens deposited in PubChem by National Center for Advancing Translational Sciences (NCATS).
uPA generation – inhibitors of cell surface uPA generation | AID 540303 | Potency, µM (titrated, usually from 38.3 µM), inactives show at the highest dose activity change, negative = inhibition, usual class: inhibitors | 0.31% of 330,000 active | cell surface uPA generation assay, qHTS; active = well fitted inhibition curve with a large enough effect; inconclusive = small, poorly fitted or top-dose-only effect; inactive = no such curve, though single readings can be large or run the other way; tested in mouse RAW 264.7 cells; note: potency is the fitted concentration of half-maximal effect; nearly all actives have a fitted effect of over 55% in size
HT1080 IDH1KD tx – toxicity to HT-1080 IDH1 knockdown cells (counter line); HT-1080 IDH1 knockdown viability, ATP luminescence, 48 h; Potency, µM (doses to about 46.1 µM), for inactives: at the top dose activity, negative = toxicity, actives largely listed as cytotoxic; 2% of 360,000 active; AID 686971;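 note: potency is the fitted concentration of half-maximal effect; 0% = DMSO wells and -100% = cell-free medium wells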
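Assay cells: HT-1080 with IDH1 knockdown, 750 per well, RPMI/5% FBS. Exposure: 48 h at 37 °C following 2 h pre-incubation. Read: CellTiter-Glo luminescence; fitted concentration-response, curve class assigned.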
HT1080-NT tox – kills 2HG-producing HT-1080-NT fibrosarcoma cells; Potency, µM (doses to about 46.1 µM), without a hit: top-dose activity, negative = less viability, hits mostly cytotoxic; 1.6% of 360,000 active; AID 686970; HT-1080-NT fibrosarcoma viability, CellTiter-Glo ATP luminescence, 48 h;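 note: NT is the 2HG producing partner of a matched IDH1 knockdown line; potency is the fitted concentration of half-maximal effect; 0% = DMSO-treated cells and -100% = media-only wells without cells; nearly all actives have a fitted effect of over 55% in size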
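A 48-hour cytotoxicity screen used HT-1080-NT cells plated 2 hours before compound delivery. ATP-based CellTiter-Glo luminescence measured viability, normalized to DMSO and no-cell controls.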
DT40 TDP1 CPT – DT40-hTDP1 cell growth loss with CPT | chicken DT40 Tdp1-/-;hTDP1 cells + 20 nM CPT, ATP luminescence, 48 h | Potency, µM (titrated, usually from 46.2 µM), for inactives: top-dose activity change, negative = growth inhibition, usual class: inhibitors | 12% of 420,000 active; note: potency is the fitted concentration of half-maximal effect; nearly all actives have a fitted effect of over 55% in size
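Chicken DT40 Tdp1-/- cells stably complemented with human TDP1 were seeded at 400 cells/well in medium containing 20 nM camptothecin, exposed to pin-transferred compounds, and grown at 37 °C for at least 48 hr. Viability was read as ATP luminescence.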
TDP1 cell noCPT – qHTS for Inhibitors of human tyrosyl-DNA phosphodiesterase 1 (TDP1): qHTS in cells in absence of CPT | DT40 Tdp1-/- hTDP1 cells, no CPT, ATP luminescence, 48 h | Potency, µM (highest dose often 46.2 µM), for the others: top-dose activity change, negative = growth inhibition, hits mostly inhibitors | 15% of 420,000 active | AID 686978, 2013; note: potency is the fitted concentration of half-maximal effect; nearly all actives have a fitted effect of over 55% in size
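Compound effects on proliferation are scored in DT40 Tdp1-/-;hTDP1 cells in the absence of CPT. ATP levels (CellTiter-Glo luminescence) are recorded after a ≥48 hr, 37 °C incubation.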
IL-1B inflam inh – inflammasome signaling inhibition, IL-1 beta readout; THP-1 LPS/ATP IL-1B secretion, AlphaLISA, 16 h; hits give low values; activity change, % at 57.5 µM; 4.7% of 360,000 active; in the data active = activity change below about -50%; inconclusive = mostly about -30% to -49%
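Secreted IL-1B measured by AlphaLISA bead assay after 16 h compound exposure of THP-1 cells; compounds (final up to 57.5 uM) added 1 h before LPS (250 ng/mL) and ATP (1.25 mM) stimulation; lower signal means less secretion.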
* marks the source's active call; other numbers are inactive results; i = inactive; ? = inconclusive; / = no result given; ! = not confirmed by another sample. This is a sample that favours compounds with a hit; in the whole collection about 19% have one here. Unless noted, calls come from the whole dose curve; as a rule, active = well fitted curve in the direction sought with a large enough effect; inconclusive = small, poorly fitted or top-dose-only effect, or another doubt; inactive = no such curve, though single readings can be large; an effect the other way counts as inactive or inconclusive. Unless noted, % is set by controls: 0 for no effect and ±100 for the full control effect.

SMILES	uPA generation	HT1080 IDH1KD tx	HT1080-NT tox	DT40 TDP1 CPT	TDP1 cell noCPT	IL-1B inflam inh
O=C1NC(=Nc2ccccc2)S/C1=C/c1cccs1	?	-7%	-4%	-17%	?	25
Cc1nn(Cc2ccc(Cl)c(Cl)c2)c(C)c1NC(=O)c1noc2c1CCc1ccccc1-2	/	/	/	5.8µM*	5.8µM*	/
CCCCOc1cccc(C(=O)Nc2cc(NC(=O)c3ccco3)ccc2OC)c1	/	/	/	18µM*	21µM*	/
O=C(CSc1oc(-c2ccco2)nc1S(=O)(=O)c1ccc(Cl)cc1)Nc1ccc(F)cc1	/	/	/	-28%	-6%	/
O=C(O)CC/C=C\CC[C@H]1[C@@H](N2CCCCC2)[C@@H](O)C[C@@H]1OCc1ccc(-c2ccccc2)cc1	/	/	/	-1%	-2%	/
O=C(CSc1ncc(-c2ccccc2)n1C1CCCC1)N1CCc2ccccc21	-4%	?	-8%	23µM*	21µM*	-61*
CCOc1ccc(CCNc2nc3c(c(=O)n(C)c(=O)n3C)n2CC)cc1OCC	/	6%	-1%	16µM*	14µM*	2
O=C(c1ccc(S(=O)(=O)N2CCCC2)cc1)N1CCCCC1	-16%	-4%	-7%	-15%	-12%	-1
COc1ccc(OCCN2CCC(C(=O)NC(c3ccc(F)cc3)c3ncccc3C)CC2)cc1 (stereo not drawn)	/	?	?	?	16µM*	-1
Cc1noc(C)c1CS(=O)(=O)c1ccc([N+](=O)[O-])cc1	-2%	-1%	?	-17%	-16%	44
COc1ccccc1N(C)S(=O)(=O)c1ccc(C(=O)Nc2ccc(C)cc2C)cc1	-5%	-13%	0%	?	23µM*	-25
COC(=O)c1ccc(-c2cccc3c2OC(CNC(=O)/C=C/c2ccc(OC)c(OC)c2)C3)nc1 (stereo not drawn)	/	/	/	?	-20%	/
Cc1ccc(S(=O)(=O)N2CCC(C(=O)N3CC(C)OC(C)C3)CC2)cc1 (stereo not drawn)	-1%	14%	10%	4%	0%	i
COc1cccc(NC(=O)C(Sc2nnc(-c3ccncc3)n2-c2ccc(Cl)cc2)c2ccccc2)c1 (stereo not drawn)	-9%	?	?	16µM*	21µM*	-9
COc1ccc([C@@H]2C[C@H]3[C@@H](CN2S(=O)(=O)c2ccccc2)C(=O)C[C@@H](c2ccc(C)cc2)N3S(=O)(=O)c2ccc(C)cc2)cc1	/	12%	0%	-1%	?	7
CCOC(=O)c1c(NC(=O)CSc2nnc(-c3cccc(C)c3)n2CC)sc(C(C)=O)c1C	-7%	?	-14%	23µM*	23µM*	?
O=C1C=C(c2ccc(F)nc2)C[C@@H](c2ccc3c(c2)OCO3)C1	-1%	-2%	0%	-29%	?	8
COc1ccc(C(=O)c2ccc(Br)cc2)c(OC)c1OC	-2%	-17%	1%	-6%	-25%	-9
O=C(c1cc2ccccc2oc1=O)N(Cc1cccs1)Cc1cccs1	-4%	-7%	-15%	?	23µM*	-27
COC(=O)COc1ccc(C2Nc3c(Cl)ccc(C(=O)O)c3C3C=CCC32)cc1 (stereo not drawn)	-2%	9%	6%	0%	-20%	-20
